Compound activity deposited in PubChem BioAssay by several laboratories.
GAA850 FXN act: increases GAA850 frataxin promoter reporter activity | HEK293 lucGAA850 FXN promoter luciferase reporter, 24 h; percent of 10 µM SAHA response | activation, % at 6 µM | 360,000 compounds, 0.56% hits;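 active means activation above the average of all compounds screened plus 3 SD, cutoff fixed separately per campaign, cut at about 7.5% in these data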;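 further: 0% = DMSO wells and 100% = 10 µM SAHA wells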
SMARCA2 act: activators of SMARCA2 function | MG213 cells, MMTV-luciferase reporter, dexamethasone, overnight | activation, % at 9.1 µM | 370,000 compounds, 1% hits; in the data active means activation above about 7.8%;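 further: 0% = vehicle wells and 100% = reference activator wells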
proKLK7 act: proKLK7 (human) activation, primary screen; activation, % at 7 µM; purified proKLK7, EDANS-DABCYL substrate fluorescence; 100% is mature enzyme control, 0% vehicle; P49862; 370,000 compounds, 0.9% hits; AID 652039;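 active means activation above the mean of all tested compounds plus 3 SD, computed per campaign excluding outliers beyond control limits, cut at about 13% in these data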
FAS-TE inh: blocks the thioesterase domain of human fatty acid synthase | P49327 | recombinant FAS-TE, OMFH fluorogenic substrate, fluorescence endpoint | inhibition, % at 15 µM | 360,000 compounds, 0.67% hits | AID 602261;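 active means compounds whose normalised, plate-corrected inhibition of enzyme fluorescence in the single-dose primary screen is 50% or more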;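 further: 0% = DMSO with enzyme and 100% = substrate without enzyme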
FAS-TE conf: FAS thioesterase (human) inhibition, confirmation | shares compounds with FAS-TE inh | recombinant FAS-TE, OMFH fluorogenic substrate, fluorescence | inhibition, % at 15 µM | 2,300 compounds, 45% hits | AID 624325;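 active means compounds inhibiting the enzyme by at least 50% at 15 µM in any one of the replicates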;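 further: 0% = enzyme with DMSO only and 100% = wells lacking enzyme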
Numbers without * were called inactive; · = no result given. Compounds with a hit are over-represented: about 2.9% of the library has one in this group of screens.

SMILES	GAA850 FXN act	SMARCA2 act	proKLK7 act	FAS-TE inh	FAS-TE conf
Cc1nc(N2CCN(S(=O)(=O)c3cccc4nonc34)CC2)c2c3c(sc2n1)CCCC3	0	3	1	54*	7
Cc1ccc(NC(=S)N(Cc2cccs2)Cc2cc3cc(C)ccc3[nH]c2=O)cc1	1	-1	0	72*	29
CN(C)S(=O)(=O)c1ccc(N2CCCC2)c(C(=O)OCC(=O)NC2(C#N)CCCCC2)c1	0	·	·	2	·
CCC(CO)Oc1cc(NC(=O)c2ccccc2F)c2ncn(C(C)C)c2c1 (stereo unspecified)	1	-1	1	-3	·
N#Cc1cc2sc3nnc(-c4ccncc4)n3c2cc1C#N	2	-1	0	75*	53*
O=S(=O)(Nc1cccc(-c2ccc(N3CCCCCC3)nn2)c1)c1ccc(F)cc1	5	2	0	62*	11
O=C(Nc1ccc(F)cc1)Nc1ccccc1F	2	4	0	-1	·
Cc1ccc(CNC(=O)c2cc3c(=O)n4ccccc4nc3n(CC3CCCO3)c2=N)cc1 (stereo unspecified)	1	·	·	1	·
CCCn1c(=S)[nH]c2cc(C(=O)N3CCN(c4ccc(F)cc4)CC3)ccc2c1=O	1	-1	1	55*	26
O=C(c1cc2cc([N+](=O)[O-])ccc2oc1=O)N1CCN(C2CCCCC2)CC1	-1	-3	0	61*	47*
Cc1cc(C)nc(N/N=C/c2ccccc2)n1	1	·	·	-8	·
N#CC(C(=O)NC1CCCCC1)=C1CCCCC1	2	-2	-1	-8	·
CCOc1ccc(-c2c(=O)n(OCc3ccccn3)c3ccccc3[n+]2[O-])cc1	-1	4	-4	-6	·
COc1cc2nc3n(c(=O)c2cc1OC)-c1cc2ccccc2cc1C(=O)NC3Cc1ccccc1 (stereo unspecified)	-1	2	-1	53*	20
CC(C)(C)c1cc(-c2csc(Nc3ccccc3)[n+]2Cc2ccc(C(=O)O)cc2)cc(C(C)(C)C)c1O	2	·	·	45	·
COc1ccccc1CNC(=O)COC(=O)c1cc(-c2ccco2)nc2ccccc12	3	-1	1	3	·
O=C1[C@H]2[C@@H](c3ccc(F)cc3)N3C(=O)N(c4cccc(Br)c4)C(=O)[C@@]3(Cc3ccccc3)[C@H]2C(=O)N1C1CCCCC1	6	2	1	80*	35
O=C1N=c2ccc([N+](=O)[O-])cc2=C1c1sc(=O)[nH]c1O	-2	0	0	56*	66*
Cn1c(SCc2c(Cl)cccc2Cl)nc(C(F)(F)F)cc1=O	-2	0	-1	52*	7
CN(C)S(=O)(=O)c1ccc(N2CCCC2)c(C(=O)Nc2nc3ccc(F)cc3s2)c1	3	-1	0	71*	22
O=C(CN1CCN(S(=O)(=O)c2ccc(Cl)c(C(F)(F)F)c2)CC1)NC(=O)NC1CCCCC1	-2	-1	0	77*	20*
O=C(CS(=O)(=O)c1ccc(Cl)cc1)Nc1nnc(-c2cccs2)o1	0	-2	0	1	·
CCOC(=O)[C@H]1[C@H]2COc3ccc(Br)cc3[C@@H]2N2C(=O)c3cc(F)c(F)cc3NC(=O)[C@@]12C	-8	-1	0	41	·
CCCCNC(=O)C1C(c2ccc(C(F)(F)F)cc2)=Nc2ccccc2N1C(C)=O (stereo unspecified)	·	-4	-1	·	·
CC(C)CCCN1CCN=C1N(C)C	1	1	0	-12	·
SMILES	GAA850 FXN act	SMARCA2 act	proKLK7 act	FAS-TE inh	FAS-TE conf
CCOC(=O)c1cnc(SCCc2ccccc2)nc1N	7	3	0	7	·
CCOc1ccc(NC(=O)CN(c2ccc([N+](=O)[O-])cc2)S(=O)(=O)c2ccccc2)cc1	-6	-1	0	55*	37*
COc1cccc(NC(=O)CN2C(=O)CSc3ccc(S(=O)(=O)N4CCC(C)CC4)cc32)c1	-2	1	0	65*	72*
COCCNC(=S)N(C)[C@H]1C[C@H]2c3[nH]c4c(-c5ccccc5)cccc4c3CCN2C(=O)[C@H]1[C@H](C)O	·	3	-8	·	·
Cc1ccc(C)c(C(=O)COC(=O)c2cc([N+](=O)[O-])ccc2NCCO)c1	2	-3	0	62*	4
CCN(CC)c1ccc(C(=C2C=CC(=[N+](CC)CC)C=C2)c2ccc(N(CC)CC)cc2)cc1	-10	-9	1	26	·
O=C1OCCN1C(=O)[C@H]1[C@H](c2ccccc2)C(c2cccc(Cl)c2)=NN1c1ccccc1	1	·	·	56*	18
O=[N+]([O-])c1cccc(S(=O)(=O)Nc2nc3ccccc3nc2Nc2cccc(S(=O)(=O)N3CCCCC3)c2)c1	1	-1	1	82*	17
C=C[C@@H]1c2ccccc2N(S(=O)(=O)c2ccc(C)cc2)[C@H](c2ccc(OC(C)=O)cc2)C1(C#N)C#N	2	-3	0	62*	14
O=C(Cn1nc(-c2ccco2)ccc1=O)Nc1cc(C(F)(F)F)ccc1Cl	0	-2	2	52*	73*
COc1ccc([N+](=O)[O-])cc1NC(=O)N(C)Cc1ccco1	-1	-1	0	51*	42*
N#Cc1ccc(Sc2nc3ccccc3[nH]2)cc1C#N	-2	2	0	74*	85*
CCN(C(=O)COC(=O)c1ccccc1O)c1nc2ccccc2s1	2	-2	0	0	·
CSc1nc2ccccc2n1Cc1cccc([N+](=O)[O-])c1	1	2	-1	59*	29
CN(C)CCNC(=O)NC(=O)c1ccc(Cl)cc1	-3	-2	-1	-10	·
CSC(=Nc1ccccc1)N=C(SCc1ccccc1)N(C)C	-11	-10	0	84*	90*
COc1ccc(NC(=O)Cn2cccc2)c(OC)c1	1	-1	0	-5	·
O=C(O)c1cc(NN=Nc2ccc(Br)cc2)cc([N+](=O)[O-])c1	2	-3	0	69*	75*
CCc1nc2sc3c(c2c(=S)[nH]1)CC(C)(C)OC3	4	0	0	-5	·
CC(C)Cn1c(N)c(C(=O)COC(=O)c2cc(-c3ccccc3)nc3ccccc23)c(=O)n(C)c1=O	-1	0	0	51*	14
O=[N+]([O-])c1ccc(NC(=S)NCCc2ccccc2)cc1	-1	-1	0	53*	38*
COc1ccc(CNC(=O)/C=C/c2cc([N+](=O)[O-])ccc2OC(F)F)cc1OC	3	-2	0	75*	78*
